According to PubChem BioAssay (Tox21):
Records with an inconclusive call do not appear. Calls of active or inactive are those of the source. Unless noted, the call rests on the fitted dose curve; in most records, active means well fitted curve in the direction sought with a large enough effect in the repeat runs; inconclusive means weak or mixed curves; inactive means flat fitted curve, though single readings scatter.

Assays:
[1] = qHTS assay to test for compound auto fluorescence at 535 nm (green) in HEK293 cells (AID 720680)
[2] = qHTS assay to test for compound auto fluorescence at 535 nm (green) in HEK293 cell free culture (AID 720682)
Procedure, shortened: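 Compounds were pin-transferred into cell-free DMEM with 10% FBS, and green fluorescence was read at excitation 485 nm and emission 535 nm. Intensities were expressed as fluorescein-equivalent values.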

[3] = qHTS assay to test for compound auto fluorescence at 590 nm (red) in HEK293 cell free culture (AID 720683)
Procedure, shortened: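 Cell-free wells of DMEM with 10% FBS received compound, and intrinsic fluorescence was read at excitation/emission 540/590 nm. Values expressed as equivalence to Rose Bengal sodium.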

[4] = qHTS assay to test for compound auto fluorescence at 460 nm (blue) in HepG2 cell free culture (AID 720685)
Procedure, shortened: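 Cell-free plates of MEM plus 10% FBS received 23 nL compound or DMSO vehicle; blue-channel (405/460 nm) intensity scored against triamterene as reference fluorophore.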

[5] = qHTS assay to test for compound auto fluorescence at 535 nm (green) in HepG2 cell free culture (AID 720686)
[6] = qHTS assay to test for compound auto fluorescence at 590 nm (red) in HepG2 cell free culture (AID 720684)
Procedure, shortened: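 Rose Bengal sodium served as the reference for red signal. Test compounds were dispensed into serum-containing MEM (10% FBS) without cells, and plates were read at 540/590 nm.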

[7] = qHTS assay to test for compound auto fluorescence at 460 nm (blue) in HepG2 cells (AID 720687)
Procedure, shortened: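 HepG2 cells in MEM with 10% FBS, attached overnight at 37 C, were exposed to compound or DMSO for 1 hr at 37 C, 5% CO2. Blue fluorescence was read at 405/460 nm, with triamterene as reference fluorophore.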

[8] = biological target: Glucocorticoid receptor (Homo sapiens) (UniProt P04150); assay: qHTS assay to identify small molecule agonists of the glucocorticoid receptor (GR) signaling pathway (AID 720691; active means well fitted activation curve with a large enough effect in the signal ratio in the repeat runs, not every such curve was filed as active; the % refers to the signal ratio)
Glucocorticoid receptor (Homo sapiens), sequence (P04150 whole entry, looked up): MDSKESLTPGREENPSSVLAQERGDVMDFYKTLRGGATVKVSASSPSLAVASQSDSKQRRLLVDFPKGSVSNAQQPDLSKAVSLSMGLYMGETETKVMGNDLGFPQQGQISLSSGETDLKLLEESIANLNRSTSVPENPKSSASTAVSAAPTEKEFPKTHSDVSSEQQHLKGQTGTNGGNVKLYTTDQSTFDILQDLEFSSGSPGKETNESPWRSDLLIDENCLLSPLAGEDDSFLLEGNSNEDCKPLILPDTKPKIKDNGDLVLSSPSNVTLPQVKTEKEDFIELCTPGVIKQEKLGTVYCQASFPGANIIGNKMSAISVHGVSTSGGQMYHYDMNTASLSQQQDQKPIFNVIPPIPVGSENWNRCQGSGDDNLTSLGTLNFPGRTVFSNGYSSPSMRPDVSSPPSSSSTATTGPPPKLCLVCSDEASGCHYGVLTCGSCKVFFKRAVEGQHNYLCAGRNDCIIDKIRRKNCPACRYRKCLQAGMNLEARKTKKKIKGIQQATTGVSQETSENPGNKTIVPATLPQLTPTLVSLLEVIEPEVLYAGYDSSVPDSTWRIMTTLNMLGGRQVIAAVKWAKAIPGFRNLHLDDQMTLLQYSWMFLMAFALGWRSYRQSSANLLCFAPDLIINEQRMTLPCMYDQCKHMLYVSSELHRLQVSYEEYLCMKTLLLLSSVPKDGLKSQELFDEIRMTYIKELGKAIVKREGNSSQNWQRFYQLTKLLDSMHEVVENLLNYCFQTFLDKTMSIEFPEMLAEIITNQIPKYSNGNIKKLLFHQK
Procedure, shortened: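 HeLa GR-bla reporter line; cells pre-incubated 4 h, compound in DMSO 18 h at 37 C; LiveBLAzer B/G FRET substrate 2 h RT; fluorescence intensity read-out.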

[9] = biological target: Glucocorticoid receptor (Homo sapiens) (UniProt P04150); assay: qHTS assay to identify small molecule antagonists of the glucocorticoid receptor (GR) signaling pathway (AID 720692; active means well fitted inhibition curve with a large enough effect in the signal ratio in the repeat runs, not every such curve was filed as active; the % refers to the signal ratio)
Procedure, shortened: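 Read-out: beta-lactamase FRET substrate fluorescence, 2 h at room temperature, in HeLa cells stably carrying a GRE-driven bla reporter. Compounds were co-incubated with 5 nM dexamethasone agonist (final) for 18 h at 37 C.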

[10] = qHTS assay to test for compound auto fluorescence at 460 nm (blue) in HEK293 cell free culture (AID 720681)
Procedure, shortened: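 Compounds were added to cell-free DMEM with 10% FBS and fluorescence read directly. The blue channel used 405 nm excitation and 460 nm emission, with triamterene as the reference fluorophore.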
On the % scale 0 is the no-effect control and ±100 the full control effect.

Cc1c(Nc2ncccc2C(=O)O)cccc1C(F)(F)F
inactive: fluorescence, % of fluorescein [1] 0.0171% [at 18.6 µM] | activity change [2] 0.0935% [at 18.6 µM] | fluorescence, % of fluorescent control [3] -0.29% [at 18.6 µM] | fluorescence, % of fluorescent control [4] 0.0612% [at 18.6 µM] | fluorescence, % of fluorescein control [5] -0.0657% [at 18.6 µM]

CC(O)C(C)O (centres undefined)
inactive: outcome [1] | outcome [2] | outcome [3] | outcome [6] | outcome [4] | outcome [5] | outcome [7] | Potency [8] | Potency [9]

O=S(=O)(O)c1cc(Cl)c(Cl)cc1Cl
inactive: Potency [10] | outcome [2] | outcome [3] | outcome [6] | outcome [4] | outcome [5] | outcome [7]

O=[N+]([O-])c1ccccc1CCO
inactive: outcome [1] | outcome [2] | outcome [3] | outcome [6] | outcome [4] | outcome [5] | outcome [7] | Potency [8]

O=C(O)c1cc(C(=O)O)c(C(=O)O)cc1C(=O)O
inactive: outcome [1] | outcome [2] | outcome [3] | outcome [6] | outcome [4] | outcome [5] | outcome [7] | Potency [8] | Potency [9]

CCC(=O)O[C@@H]1C[C@H]2CC[C@]1(C)C2(C)C
inactive: outcome [1] | outcome [2] | outcome [6] | outcome [4] | outcome [5] | outcome [7] | Potency [8] | Potency [9]

CCOc1ccc(NC(C)=O)cc1N
inactive: outcome [1] | outcome [2] | outcome [3] | outcome [6] | outcome [4] | outcome [5] | outcome [7]

O=C1C=CCCC1
inactive: outcome [1] | outcome [3] | outcome [4] | outcome [5] | outcome [7]

CC(C(=O)O)c1ccc(/C=C2\CCCCC2=O)cc1 (centres undefined)
inactive: outcome [1] | outcome [2] | outcome [3] | outcome [6] | outcome [4] | outcome [5] | outcome [7] | Potency [8] | Potency [9]

O=C(Cl)c1cc(Cl)cc(Cl)c1
inactive: outcome [1] | outcome [3] | outcome [6] | outcome [4] | outcome [5] | Potency [8] | Potency [9]

[O-][n+]1ccc(Cl)cc1
inactive: outcome [1] | outcome [2] | outcome [6] | outcome [4] | outcome [5] | outcome [7] | Potency [8] | Potency [9]

Cc1ccc(S(=O)(=O)NC(=O)NC2CCCC2)cc1
inactive: outcome [1] | outcome [2] | outcome [6] | outcome [4] | outcome [5] | outcome [7] | Potency [8] | Potency [9]

Cc1c(-c2cccnc2)c2ccccc2n1CCCCC(=O)O
inactive: outcome [1] | outcome [6] | outcome [4] | outcome [5] | outcome [7]

FC1(F)C(F)(F)C(F)(F)C2(F)C(F)(C1(F)F)C(F)(F)C(F)(F)C1(F)C(F)(F)C(F)(F)C(F)(F)C(F)(F)C12F (centres undefined)
inactive: outcome [1] | outcome [3] | outcome [6] | outcome [4] | outcome [5] | Potency [8]

C=CCCC
inactive: outcome [1] | outcome [6] | outcome [4] | outcome [5] | outcome [7] | Potency [8] | Potency [9]

C=C(C)C(=O)OCCCCCCCCCCOC(=O)C(=C)C
inactive: Potency [10] | outcome [2] | outcome [3] | outcome [6] | outcome [4] | outcome [5] | outcome [7]

CCOc1cc(OCC)c(C(C)=O)cc1OCC
inactive: Potency [10] | outcome [2] | outcome [3] | outcome [6] | outcome [4] | outcome [5] | outcome [7] | Potency [8]

CC1=C(C)C(=O)C(CCCCC#CCCCC#CCO)=C(C)C1=O
inactive: outcome [2] | outcome [3] | outcome [6] | outcome [4] | outcome [5] | outcome [7] | Potency [8] | Potency [9]

CC(CCl)OC(C)CCl (centres undefined)
inactive: outcome [2] | outcome [3] | outcome [6] | outcome [4] | outcome [5] | outcome [7] | Potency [8] | Potency [9]

CC(=O)Nc1cccc(N)c1
inactive: Potency [10] | outcome [2] | outcome [3] | outcome [6] | outcome [5] | outcome [7] | Potency [8] | Potency [9]

NCCOCCOCCN
inactive: Potency [10] | outcome [2] | outcome [6] | outcome [4] | outcome [5] | outcome [7] | Potency [8]

CCc1ccc(C(=O)C(C)CN2CCCCC2)cc1 (centres undefined)
inactive: Potency [10] | outcome [2] | outcome [3] | outcome [4] | outcome [5] | outcome [7] | Potency [8] | Potency [9]

Nc1ccc(F)cc1F
inactive: Potency [10] | outcome [3] | outcome [4] | outcome [5] | outcome [7] | Potency [8] | Potency [9]

CC/C=C/CCO
inactive: Potency [10] | outcome [2] | outcome [3] | outcome [4] | outcome [5] | outcome [7] | Potency [8]

CC(C)=CCC/C(C)=C/C=N/O
inactive: Potency [10] | outcome [6] | outcome [4] | outcome [5] | outcome [7] | Potency [8]

CCCC(=O)OCc1ccccc1
inactive: Potency [10] | outcome [2] | outcome [3] | outcome [6] | outcome [4] | outcome [5] | outcome [7]
